# Test results taken from PubChem BioAssay (EPA / NIEHS).
# Where “and” joins values, the source holds several entries; their conditions need not be identical. Equal values may be shown once. Records with an inconclusive call do not appear. Calls of active or inactive are those of the source. Rule for the calls: active = hit-call score of the fitted dose curve at least 0.9, where 1 is the maximum; inconclusive = response in the unintended direction; inactive = score below 0.9.
# Tests used:
# [1] = molecular target: Bile acid receptor (Homo sapiens) (UniProt Q96RI1); experiment: NVS_NR_hFXR_Antagonist: NovaScreen (NVS) Nuclear Receptor Binding Assay for human Farnesoid X Receptor Antagonism (FXR) (AID 2283350)
# Bile acid receptor (Homo sapiens), sequence (Q96RI1 whole entry, looked up): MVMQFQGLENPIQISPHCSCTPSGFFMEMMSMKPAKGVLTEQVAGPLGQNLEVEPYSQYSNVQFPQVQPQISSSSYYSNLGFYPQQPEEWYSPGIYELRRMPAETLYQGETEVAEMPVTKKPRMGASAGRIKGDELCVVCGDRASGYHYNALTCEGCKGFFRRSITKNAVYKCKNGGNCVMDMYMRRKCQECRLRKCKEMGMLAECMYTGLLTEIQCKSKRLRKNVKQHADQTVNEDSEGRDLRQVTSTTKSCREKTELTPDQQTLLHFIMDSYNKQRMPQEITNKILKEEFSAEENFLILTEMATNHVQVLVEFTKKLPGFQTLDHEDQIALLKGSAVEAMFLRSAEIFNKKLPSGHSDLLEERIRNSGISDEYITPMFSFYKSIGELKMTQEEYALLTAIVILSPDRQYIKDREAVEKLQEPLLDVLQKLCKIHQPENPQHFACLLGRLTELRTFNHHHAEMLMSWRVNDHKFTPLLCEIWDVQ
# How it was run: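 Cell-free TR-FRET ligand-binding read-out on human FXR (NR1H4) in antagonist mode, measured 1 h after dosing. Primary screen in duplicate at 25 uM, actives retested in concentration series; signal loss scored versus DMSO.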
# [2] = molecular target: bovine Estrogen Receptor (ER), ESR1 (gene 407238) (UniProt P49884); experiment: NVS_NR_bER: NovaScreen (NVS) Nuclear Receptor Binding Assay for bovine Estrogen Receptor (ER) (AID 2283345);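 note: actives lower the bound radioligand count which means they displace the ER ligand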
# bovine Estrogen Receptor (ER), ESR1 (gene 407238), sequence (P49884 whole entry, looked up): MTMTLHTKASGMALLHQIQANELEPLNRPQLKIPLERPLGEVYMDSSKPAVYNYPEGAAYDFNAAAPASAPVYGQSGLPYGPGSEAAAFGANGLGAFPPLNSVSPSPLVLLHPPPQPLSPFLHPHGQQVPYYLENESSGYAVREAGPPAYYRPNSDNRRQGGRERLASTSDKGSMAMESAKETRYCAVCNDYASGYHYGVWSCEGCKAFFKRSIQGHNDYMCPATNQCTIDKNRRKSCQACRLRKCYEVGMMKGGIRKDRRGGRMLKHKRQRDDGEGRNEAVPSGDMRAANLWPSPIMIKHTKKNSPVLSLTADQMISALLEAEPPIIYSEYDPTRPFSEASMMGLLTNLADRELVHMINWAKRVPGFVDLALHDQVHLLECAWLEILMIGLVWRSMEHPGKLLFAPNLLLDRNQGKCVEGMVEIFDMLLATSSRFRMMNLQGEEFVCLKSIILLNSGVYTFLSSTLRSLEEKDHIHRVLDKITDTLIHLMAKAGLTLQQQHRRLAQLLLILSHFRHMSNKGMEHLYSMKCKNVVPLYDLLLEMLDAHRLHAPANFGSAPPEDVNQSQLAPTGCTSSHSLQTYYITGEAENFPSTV
# How it was run: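 Displacement of a radioligand from estrogen receptor in bovine uterine membrane preparations; scintillation signal taken at 18 hours, DMSO as baseline. Single-concentration duplicates (25 uM) preceded concentration-response follow-up of actives.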
# [3] = molecular target: chimpanzee Androgen Receptor (AR), AR (gene 747460) (UniProt O97775); experiment: NVS_NR_cAR: NovaScreen (NVS) Nuclear Receptor Binding Assay for chimpanzee Androgen Receptor (AR) (AID 2283346);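 note: radioligand displacement from AR measured by scintillation counting in a cell-free assay; a loss of bound radioligand signal versus DMSO counts as binding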
# chimpanzee Androgen Receptor (AR), AR (gene 747460), sequence (O97775 whole entry, looked up): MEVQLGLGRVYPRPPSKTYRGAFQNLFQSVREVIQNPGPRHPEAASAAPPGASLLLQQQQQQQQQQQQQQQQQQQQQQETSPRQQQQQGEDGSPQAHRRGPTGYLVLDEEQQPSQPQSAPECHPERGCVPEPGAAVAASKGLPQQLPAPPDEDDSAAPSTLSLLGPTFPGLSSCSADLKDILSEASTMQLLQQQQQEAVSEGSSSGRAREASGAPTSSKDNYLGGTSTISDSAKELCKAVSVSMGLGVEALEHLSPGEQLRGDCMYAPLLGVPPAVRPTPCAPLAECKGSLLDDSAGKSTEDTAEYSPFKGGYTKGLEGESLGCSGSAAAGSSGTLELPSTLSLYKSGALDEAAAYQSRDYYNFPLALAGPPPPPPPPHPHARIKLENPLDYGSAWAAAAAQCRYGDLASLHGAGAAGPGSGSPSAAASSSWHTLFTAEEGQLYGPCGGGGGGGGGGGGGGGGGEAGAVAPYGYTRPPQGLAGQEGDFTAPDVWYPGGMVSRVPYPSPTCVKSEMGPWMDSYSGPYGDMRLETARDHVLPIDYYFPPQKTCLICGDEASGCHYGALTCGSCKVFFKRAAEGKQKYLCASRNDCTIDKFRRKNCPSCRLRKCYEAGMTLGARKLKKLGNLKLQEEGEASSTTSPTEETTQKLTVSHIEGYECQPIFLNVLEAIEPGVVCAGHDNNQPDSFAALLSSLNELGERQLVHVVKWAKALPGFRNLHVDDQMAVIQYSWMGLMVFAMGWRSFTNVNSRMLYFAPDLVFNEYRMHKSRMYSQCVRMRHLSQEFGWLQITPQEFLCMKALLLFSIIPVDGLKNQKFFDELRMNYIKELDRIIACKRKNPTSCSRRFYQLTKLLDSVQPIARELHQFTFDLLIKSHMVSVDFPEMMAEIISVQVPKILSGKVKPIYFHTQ
# How it was run: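 Radioligand binding to chimpanzee AR expressed in Sf9/Sf21 cells, cell-free, measured 72 h after dosing by lysate-based scintillation counting. Loss of signal vs DMSO; initial duplicate screen at 25 uM, actives retested in concentration series.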
# [4] = molecular target: Estrogen receptor (Homo sapiens) (UniProt P03372); experiment: OT_ER_ERaERa_1440: Odyssey Thera (OT) 24-hour HEK293T Protein-Complementation Assay for Estrogen Receptor-alpha/-alpha Homodimer (AID 2283349);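 note: hits raise fluorescence above DMSO for agonists and antagonists alike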
# Estrogen receptor (Homo sapiens), sequence (P03372 whole entry, looked up, the tested form may be a part): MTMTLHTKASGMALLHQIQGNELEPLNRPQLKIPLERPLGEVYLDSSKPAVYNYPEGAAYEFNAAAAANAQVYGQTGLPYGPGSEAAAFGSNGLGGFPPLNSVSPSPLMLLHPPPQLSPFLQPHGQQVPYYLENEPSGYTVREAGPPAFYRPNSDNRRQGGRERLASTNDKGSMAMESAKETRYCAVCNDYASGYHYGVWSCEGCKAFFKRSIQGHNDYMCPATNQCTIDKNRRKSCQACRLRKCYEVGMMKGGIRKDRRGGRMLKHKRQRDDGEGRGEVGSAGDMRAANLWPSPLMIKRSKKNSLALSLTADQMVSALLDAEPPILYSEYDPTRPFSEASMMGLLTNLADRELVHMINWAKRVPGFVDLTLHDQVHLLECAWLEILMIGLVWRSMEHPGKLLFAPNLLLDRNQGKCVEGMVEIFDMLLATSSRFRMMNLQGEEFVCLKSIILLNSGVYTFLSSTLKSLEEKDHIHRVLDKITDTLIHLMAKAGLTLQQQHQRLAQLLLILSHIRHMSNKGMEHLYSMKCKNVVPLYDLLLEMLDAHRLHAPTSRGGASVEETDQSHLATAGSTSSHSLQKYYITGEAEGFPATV
# How it was run: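 HEK293T cells stably expressing the human ER alpha ligand-binding domain (aa 310-547) as a homodimer PCA were dosed for 24 hours. Fluorescence intensity was read by laser scanning cytometry, and gain of signal was fitted relative to DMSO vehicle.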
# [5] = molecular target: Estrogen receptor (Homo sapiens) (UniProt P03372); experiment: OT_ER_ERaERa_0480: Odyssey Thera (OT) 8-hour HEK293T Protein-Complementation Assay for Estrogen Receptor-alpha/-alpha Homodimer (AID 2283351);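 note: rise in fluorescence from reassembled reporter fragments on ERα LBD homodimer in nucleus or whole cell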
# How it was run: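 HEK293T cells stably expressing the human ERα ligand-binding domain (aa 310-547) as a homodimer PCA were dosed with compound for 8 h. Gain of fluorescence intensity versus DMSO vehicle was read by laser scanning cytometry.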
# [6] = molecular target: Estrogen receptor (Homo sapiens) + Estrogen receptor beta (Homo sapiens) (UniProt P03372+Q92731); experiment: OT_ER_ERaERb_0480: Odyssey Thera (OT) 8-hour HEK293T Protein-Complementation Assay for Estrogen Receptor-alpha/-beta Heterodimer (AID 2283352)
# Estrogen receptor (Homo sapiens) + Estrogen receptor beta (Homo sapiens), sequence (P03372 whole entry, looked up, the tested form may be a part): as above
# Estrogen receptor (Homo sapiens) + Estrogen receptor beta (Homo sapiens), sequence (Q92731 whole entry, looked up, the tested form may be a part): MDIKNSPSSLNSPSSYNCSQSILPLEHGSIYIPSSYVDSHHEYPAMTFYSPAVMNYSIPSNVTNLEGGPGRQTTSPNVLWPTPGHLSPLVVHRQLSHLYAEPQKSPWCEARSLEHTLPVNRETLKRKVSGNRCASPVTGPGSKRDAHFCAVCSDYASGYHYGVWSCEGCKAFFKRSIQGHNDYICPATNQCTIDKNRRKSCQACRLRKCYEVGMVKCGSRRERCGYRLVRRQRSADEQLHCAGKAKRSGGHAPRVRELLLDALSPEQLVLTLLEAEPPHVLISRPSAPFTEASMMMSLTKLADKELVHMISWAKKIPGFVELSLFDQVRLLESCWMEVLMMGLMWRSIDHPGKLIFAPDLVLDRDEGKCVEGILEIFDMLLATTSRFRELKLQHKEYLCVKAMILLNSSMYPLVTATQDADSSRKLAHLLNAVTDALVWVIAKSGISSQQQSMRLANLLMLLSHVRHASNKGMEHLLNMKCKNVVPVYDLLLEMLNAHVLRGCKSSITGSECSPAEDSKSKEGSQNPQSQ
# How it was run: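 HEK293T cells expressing ER-alpha/ER-beta LBD fusions to complementary reporter fragments were dosed with compound for 8 hours. Heterodimer formation was read as increased nuclear (agonist) or nuclear plus cytoplasmic (antagonist) mean fluorescence intensity versus DMSO vehicle.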
# [7] = molecular target: Estrogen receptor (Homo sapiens) (UniProt P03372); experiment: NVS_NR_hER: NovaScreen (NVS) Nuclear Receptor Binding Assay for human Estrogen Receptor (ER) (AID 2283348)
# How it was run: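 Radioligand competitive displacement binding to estrogen receptor from MCF7 extract, cell-free; 18 h after dosing, scintillation read-out. Primary screen in duplicate at 25 uM; actives followed up in concentration series; loss of signal vs DMSO.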
smiles,measurement,setting,value
O=C(O)Cc1cc(I)c(Oc2ccc(O)c(I)c2)c(I)c1,AC50,[1],40.3 µM (active)
OC12N=C(c3ccccc3)SC1Cc1cc(Cl)ccc12 (stereo not drawn),outcome,[2],inactive
same,outcome,[3],inactive
same,outcome,[4],inactive
same,outcome,[5],inactive
same,outcome,[6],inactive
Cc1ccc(C(C)C)cc1,outcome,[4],inactive
same,outcome,[5],inactive
CC(C)(O)c1ccc(CNC(=O)c2cccnc2Oc2ccc3nonc3c2)cc1,outcome,[7],inactive
same,outcome,[4],inactive
same,outcome,[5],inactive
CC1(C)NC(=O)N(c2ccc([N+](=O)[O-])c(C(F)(F)F)c2)C1=O,AC50,[3],1.06 µM (active) and 136 nM (active)
O=CCCCC=O,outcome,[2],inactive
same,outcome,[4],inactive
same,outcome,[5],inactive
O=C(Nc1ccc(Cl)cc1)Nc1ccc(Cl)c(Cl)c1,outcome,[2],inactive
same,outcome,[7],inactive
same,outcome,[4],inactive
same,outcome,[1],inactive
same,outcome,[5],inactive
same,outcome,[6],inactive
O=C(O)c1ccccc1C(=O)OCc1ccccc1,outcome,[4],inactive
same,outcome,[1],inactive
same,outcome,[5],inactive
NC(=O)c1nc(-c2cccc(-c3cc(F)ccc3OCC(F)(F)C(F)(F)F)c2)n[nH]1,outcome,[7],inactive
same,outcome,[4],inactive
same,outcome,[5],inactive
O=C(O)Cn1c(=O)n(Cc2ccc(Br)cc2F)c(=O)c2ccc(Cl)cc21,outcome,[4],inactive
same,outcome,[5],inactive
same,outcome,[6],inactive
Cc1cccc2ccccc12,outcome,[4],inactive
same,outcome,[5],inactive
CCN(Cc1cccc(S(=O)(=O)O)c1)c1ccc(C(=C2C=CC(=[N+](CC)Cc3cccc(S(=O)(=O)O)c3)C=C2)c2ccccc2S(=O)(=O)[O-])cc1,AC50,[3],16.1 µM (active)
same,outcome,[4],inactive
same,outcome,[1],inactive
same,outcome,[6],inactive
CCCCCCCCCCCCO,outcome,[4],inactive
same,outcome,[5],inactive
same,outcome,[6],inactive
Clc1ccccc1C(c1ccccc1)(c1ccccc1)n1ccnc1,outcome,[2],inactive
same,outcome,[7],inactive
same,outcome,[4],inactive
same,outcome,[5],inactive
